Results on five compounds are retold here after PubChem BioAssay (NCATS).

Structures are written as SMILES. Unmarked numbers belong to inactive results. Records with an inconclusive call do not appear. Calls of active or inactive are those of the source. Unless noted, calls come from the whole dose curve; as a rule, active = well fitted curve in the direction sought with a large enough effect; inconclusive = small, poorly fitted or top-dose-only effect, or another doubt; inactive = no such curve, though single readings can be large; an effect the other way counts as inactive or inconclusive.

Assay [1] in a line: Cell Viability - BJ (AID 421; calls by dose curve;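 note: potency is the fitted concentration of half-maximal effect; cells exposed to compound for 40 hours at 37 °C before readout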). As to conditions: BJ fibroblast viability, qHTS. Summed up:
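Normal human BJ foreskin fibroblasts, 1500/well in complete medium, treated 40 hr at 37 °C. Cellular ATP by CellTiter-Glo luminescence; normalized to DMSO and 100 uM tamoxifen, AC50 from Hill fit.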

A short description of assay [2]: Cell Viability - Jurkat (AID 426;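 active = dose-dependent loss of cell ATP signal giving a full or clear fitted curve, ranked by lower potency value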; note: potency is the fitted concentration of half-maximal effect). As to conditions: qHTS. Put shortly:
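Jurkat (Clone E6-1) cells, 5000/well in complete medium, exposed to compounds for 40 hr at 37C; intracellular ATP measured by CellTiter-Glo luminescence after 20 min at room temperature. AC50 from Hill fits.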

Assay [3] in a line: Cell Viability - Hek293 (AID 427;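 active = compounds whose dose-response curve shows a full or clear partial loss of cell viability, called from curve shape rather than a numeric limit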;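 note: potency is the fitted concentration of half-maximal effect; cells exposed to compound for 40 hours at 37 °C before reading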). As to conditions: qHTS. Summed up:
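HEK293 cells in complete medium were exposed to compound for 40 hr at 37 °C, then cellular ATP was read by CellTiter-Glo luminescence. Data were normalized to DMSO (basal) and 100 uM tamoxifen (100% inhibition), and AC50 came from Hill fits.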
(In general: Quantitative high-throughput screening tests each substance at several concentrations.)

Assay [4] can be described thus: Cell Viability - HepG2 (AID 433; calls by dose curve;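 note: potency is the fitted concentration of half-maximal effect; potency for ATP loss meaning cytotoxicity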). As to conditions: qHTS. Summed up: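 HepG2 hepatocellular carcinoma cells (1500/well) were treated with compounds for 40 h at 37 °C in complete medium; intracellular ATP was read by CellTiter-Glo luminescence. Data were normalized to DMSO and 100 uM tamoxifen, and AC50 came from Hill fits.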
Assay [5] is described as follows: Cell Viability - MRC5 (AID 434; calls by dose curve;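 note: potency is the fitted concentration of half-maximal effect; potency reflects cytotoxicity seen as loss of intracellular ATP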). As to conditions: MRC5 lung fibroblast viability, qHTS. Put shortly:
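MRC5 normal human lung fibroblasts (1500/well) were treated with compounds for 40 hr at 37 °C in complete medium, and viable cells were measured as intracellular ATP by CellTiter-Glo luminescence. AC50 came from Hill fits, normalized to DMSO and 100 uM tamoxifen.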

Assay [6] is described as follows: Cell Viability - SK-N-SH (AID 435; calls by dose curve;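 note: potency is the fitted concentration of half-maximal effect; compound exposure lasted 40 h at 37 °C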). As to conditions: SK-N-SH neuroblastoma cell viability qHTS. Summed up: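 SK-N-SH human neuroblastoma cells (1500/well) were exposed to compounds in complete medium for 40 h at 37 °C, and intracellular ATP was then measured by CellTiter-Glo luminescence. AC50 was taken from Hill fits, normalized to DMSO and 100 uM tamoxifen.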

The target in assay [7] is Mitogen-activated protein kinase 10 (Mus musculus) (UniProt Q61831). The experiment in a line: JNK3 AlphaScreen Assay (AID 530; active = well fitted curve in either direction with a large enough effect, not every such curve was filed as active;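 note: kinase came from lysate of stimulated human HepG2 cells; signal reports phosphorylation of biotinylated GST-cJun 1-79 at Ser73 with 10 µM ATP; % is set by controls: 0 for no effect and ±100 for the full control effect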). As to conditions: JNK3 lysate, c-Jun phosphorylation; series mostly up to 57.1 µM. Put shortly: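 Inhibitors reduce antibody binding to phosphorylated biotin-cJun, lowering AlphaScreen luminescence. Lysates from HepG2 cells pre-activated by IL-1beta plus TNF-alpha supplied JNK3; compounds were titrated.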
Background: Bead proximity is the source of the signal in Alpha formats.

Assay [8] is described as follows: Cell Viability - N2a (AID 540).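 Note: plate controls were DMSO alone for no effect and tamoxifen control for full effect; nearly all actives have a fitted effect of over 45% in size.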 As to conditions: N2a mouse neuroblastoma cell viability; activity change, negative = cytotoxicity: at 92.2 µM (top of the series). Put shortly: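 Mouse neuroblastoma N2a cells, 1500/well, exposed to compounds 40 h at 37 °C in complete medium. Viability measured as cellular ATP by CellTiter-Glo luminescence; AC50 from Hill fits of concentration-response.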

Assay [9] in a line: Cell Viability - NIH 3T3 (AID 541).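 Note: plate controls were DMSO alone for no effect and tamoxifen positive control for full effect; nearly all actives have a fitted effect of over 25% in size.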 As to conditions: NIH 3T3 cell viability, qHTS; activity change, negative = cytotoxicity: at 92.2 µM (top of the series). Summed up:
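Mouse NIH 3T3 fibroblasts, 1000 cells/well, rested 5 hr at 37 °C, then exposed to compound for 40 hr at 37 °C in complete medium. Viability read as intracellular ATP by CellTiter-Glo luminescence; AC50 from Hill-equation fits of concentration-response data.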

Assay [10] in a line: Cell Viability - HUV-EC-C (AID 542). Note: % is set by controls: 0 for no effect and ±100 for the full control effect; nearly all actives have a fitted effect of over 35% in size. As to conditions: HUV-EC-C endothelial cell viability, qHTS; series mostly up to 92.2 µM. Put shortly:
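HUV-EC-C human vascular endothelial cells, 1000/well, exposed to compound for 40 hr at 37 °C in complete medium. Intracellular ATP was read by CellTiter-Glo luminescence. AC50 came from Hill-equation fits of concentration-response data.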

Assay [11] in a line: Cell Viability - H-4-II-E (AID 543). Note: % is set by controls: 0 for no effect and ±100 for the full control effect; nearly all actives have a fitted effect of over 35% in size. As to conditions: H-4-II-E rat hepatoma viability; series mostly up to 92.2 µM. Put shortly:
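Rat hepatoma H-4-II-E cells, 1500 per well, treated 40 h at 37 °C in complete medium. Cellular ATP read by CellTiter-Glo luminescence; AC50 from Hill fits of concentration-response.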

Assay [12] is described as follows: Cell Viability - SH-SY5Y (AID 544). Note: nearly all actives have a fitted effect of over 55% in size. As to conditions: SH-SY5Y neuroblastoma cell viability; viability change, negative = cytotoxic: at 92.2 µM (top of the series). Put shortly: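 SH-SY5Y human neuroblastoma cells (1500/well) incubated 5 h, then compound-treated 40 h at 37 °C in complete medium. Viability read as intracellular ATP by CellTiter-Glo luminescence after 20 min; AC50 from Hill-equation fits of qHTS concentration-response.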

A short description of assay [13]: Cell Viability - Renal Proximal Tubule (AID 545). Note: nearly all actives have a fitted effect of over 40% in size. As to conditions: renal proximal tubule cells viability, primary cells of rat origin; series mostly up to 91.7 µM. Summed up: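 Primary rat renal proximal tubule cells (1000/well) were treated with compounds for 40 hr at 37 °C in complete medium. Intracellular ATP was measured by CellTiter-Glo luminescence, and AC50 values came from Hill-equation fits of concentration-response data.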

Assay [14] can be described thus: Cell Viability - Mesenchymal (AID 546).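 Note: cells exposed to compound for 40 hours before reading.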 As to conditions: mesenchymal cells viability, qHTS; series mostly up to 91.7 µM. Summed up: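 Normal human renal glomerulus-derived kidney mesenchymal cells, 1000 per well in complete medium, were treated with compounds for 40 hr at 37 °C. Viability was read as intracellular ATP by CellTiter-Glo luminescence; AC50 values came from Hill-equation fits of qHTS concentration-response data.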

Assay [15] in a line: Cellular Toxicity (caspase-3) HepG2 (AID 654).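 Note: cells exposed to compound for 16 hours before reading; 0% = DMSO alone and 100% = caspase signal from 100 µM tamoxifen.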 As to conditions: HepG2 caspase-3 activation, luminescence; series mostly up to 92.2 µM. Summed up: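 HepG2 cells (1500/well) were treated 16 h at 37 °C in complete medium, then caspase 3/7 activity was read by Caspase-Glo luminescence. Data were normalized to DMSO and 100 uM tamoxifen; AC50 came from Hill-equation fits of qHTS concentration-response.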

Assay [16] is described as follows: Cellular Toxicity (caspase-3) Jurkat (AID 655).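 Note: cells exposed to compound for 16 h at 37 °C before reading.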 As to conditions: Jurkat caspase-3 activation, luminescence; caspase-3 activation: at 92.2 µM (top of the series), DMSO = 0%, tamoxifen = 100%. Put shortly: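 Jurkat cells (5000/well) in complete medium were treated with compounds for 16 hr at 37 °C, then Caspase-Glo 3/7 luminescence was read after 20 min at room temperature. Data normalized to DMSO (basal) and 100 uM tamoxifen (100%); AC50 from Hill fit.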

The nature of assay [17]: Cellular Toxicity (caspase-3) HUV-EC-C (AID 656). As to conditions: HUV-EC-C cells, caspase-3 activation (apoptosis), vehicle = 0, 100 µM tamoxifen = 100%; series mostly up to 92.2 µM. Summed up:
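HUV-EC-C endothelial cells, 1000/well, were pre-incubated 5 hr at 37°C, then exposed to compounds for 16 hr at 37°C. Caspase-Glo 3/7 luminescence was read after 20 min at room temperature. AC50 came from Hill fits, normalized to DMSO and 100 uM tamoxifen.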

The nature of assay [18]: Cellular Toxicity (caspase-3) SHSY5Y (AID 657). As to conditions: SH-SY5Y caspase-3 activation, DMSO zero, 10 µM staurosporine = 100%; series mostly up to 91.7 µM. Summed up:
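SH-SY5Y human neuroblastoma cells (1500/well) were treated with compounds for 16 h at 37 °C, then Caspase-Glo 3/7 luminescence was read after 1 h at room temperature. Data normalized to DMSO and 10 uM staurosporine; AC50 from Hill fits.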

Assay [19] is described as follows: Cellular Toxicity (caspase-3) BJ (AID 658). As to conditions: BJ fibroblasts, luminescence, normalized: DMSO 0%, staurosporine 100%; series mostly up to 91.7 µM. Put shortly:
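Luminescent aminoluciferin-substrate cleavage reports caspase 3/7 activity in normal human BJ fibroblasts after 16 hr compound exposure at 37 °C. Normalized to DMSO (basal) and 10 uM staurosporine (100%); AC50 from Hill fit of concentration-response.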

Assay [20] can be described thus: Cellular Toxicity (caspase-3) MRC-5 (AID 659). As to conditions: MRC-5 cells, luminescence, normalized: DMSO 0%, 10 µM staurosporine 100%; series mostly up to 91.7 µM. Put shortly: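 Luminescence from caspase-cleaved aminoluciferin substrate (Caspase-Glo 3/7, 1 hr RT) reports caspase 3/7 activity in MRC-5 lung fibroblasts after 16 hr compound exposure. Normalized to DMSO basal and 10 uM staurosporine as 100%; AC50 from Hill fits.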

Consider `CN(C)CCCCl`, for which the Potency in [1], in [2], in [3], in [4], in [5] and in assay [6] was above 92 µM each time. The outcome in [7], in assay [17], in assay [18], in assay [19] and in [20] was inactive. Also, the activity change, negative = cytotoxicity in assay [8] was -0.582%. The Potency result in [9], in assay [10], in [11], in assay [12], in assay [13] and in assay [14] was “inactive” in each case. The Potency result in assay [15] was “inactive”. The caspase-3 activation in assay [16] is 1.76%.
Turning to `COc1cccc(N)c1`, the Potency in [1], in assay [2], in [3], in assay [4], in [5] and in [6] was above 92 µM throughout. For the same compound, the compound was called inactive in [7], in [17], in assay [18], in assay [19] and in [20]. In addition, the activity change, negative = cytotoxicity in assay [8] is -15.1%. Besides, the Potency entry in assay [9], in assay [10], in [11], in [12], in assay [13] and in assay [14] was “inactive” in each case. In assay [15], the Potency entry was “inactive”. The caspase-3 activation in assay [16] is 2.35%.
For `NC(=O)/N=N/C(N)=O`, the Potency in [1], in [2], in [3], in [4], in [5] and in assay [6] was above 92 µM each time. Besides, the compound was called inactive in [7], in [17], in [18], in [19] and in assay [20]. Further, the activity change, negative = cytotoxicity in assay [8] was 10.3%. The Potency result in [9], in assay [10], in assay [11], in assay [12], in [13] and in assay [14] was “inactive” each time. The Potency entry in assay [15] is “inactive”. Moreover, in assay [16], the caspase-3 activation is -2.04%.
Turning to `Cc1ccc2c(c1[N+](=O)[O-])C(=O)c1ccccc1C2=O`, the Potency in [1] was above 92 µM; in assay [2], above 92 µM; in [3], 0.351 µM (active); in assay [4], above 92 µM; in [5], above 92 µM; in [6], above 92 µM. The outcome in [7], in assay [17], in assay [18] and in assay [19] was inactive. In addition, in assay [8], the activity change, negative = cytotoxicity is 3.24%. Also, the Potency result in assay [9], in assay [10], in assay [11], in assay [12], in assay [13] and in assay [14] was “inactive” in each case. The Potency entry in assay [15] is “inactive”. Besides, the caspase-3 activation in assay [16] was -1.22%.
Turning to `Cc1cc(C)cc([N+](=O)[O-])c1`, the Potency in [1], in assay [2], in assay [3], in [4], in assay [5] and in assay [6] was above 92 µM each time. For the same compound, the call in [7], in [17], in [18] and in [19] was inactive. Also, the activity change, negative = cytotoxicity in assay [8] is -7.51%. Also, the Potency entry in [9], in assay [10], in assay [11], in assay [12], in [13] and in [14] was “inactive” in each case. The Potency result in assay [15] was “inactive”. The caspase-3 activation in [16] was -1.49%.
